# Source: PubChem BioAssay (NCI)
# The panel holds about 83,000 compounds, 20% with a hit somewhere; the sample as a whole holds those more often.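 Each cell line was grown in a 96-well plate and treated with one concentration of compound for 48 hours. Values below 10 were considered active.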 Unmarked numbers belong to inactive results. Calls of active or inactive are those of the source.
# System: A549/ATCC NSCLC
# Experiment: NCI-60 one-dose screen, 48 h (100 = growth as untreated, 0 = no growth, -100 = all killed)
# Conditions: 10 µM unless noted
row,SMILES,growth
1,O=C(Nc1ccc(Cl)cc1)C1=NCCCCN1,92.6%
2,Fc1ccc(/C=C/c2cc(/C=C/c3ccc(F)cc3)n(-c3cc(F)cc(F)c3)n2)cc1,90.8%
3,Nc1n[nH]c2cccc(C#Cc3cccc(C(=O)Nc4ccc(Cl)c(C(F)(F)F)c4)c3)c12,71.3%
4,CC/C(=C(/c1ccc(Cl)cc1)c1ccc(OCCN2CCCCCC2)cc1)c1ccccc1,59.5%
5,COC(CCP(=O)(c1ccccc1)c1ccccc1)(C(=O)c1ccccc1)c1ccccc1 (centres undefined),48.1%
6,CC(=O)CC(=O)c1ccccc1.[Cu+2],104%
7,CN1CCN(Cc2ccc(NC(=O)c3cncc(C#Cc4cnc(N)c5ccc(C#N)cc45)c3)cc2C(F)(F)F)CC1,-53% (active)
8,CNC(=O)c1cc(Oc2ccc3nc(NC(=O)NC(C)C)sc3c2)ccn1,64.3%
9,N/C(=N\c1nc2ccccc2s1)NC(=O)Nc1ccccc1,39%
10,CCOC(=O)/C(=C\c1ccccc1Cl)P(=O)(OCC)OCC,64.9%
11,O=C(/C=C/c1ccc(Cl)cc1)c1ccc(-n2cc(CN3CCN(c4cc5c(cc4F)c(=O)c(C(=O)O)cn5C4CC4)CC3)nn2)cc1,89%
12,COc1cc2cc(Oc3ccc(NC(=O)Nc4ccc(Cl)c(Cl)c4)cc3)c(C)nc2cc1OCCN1CCCCC1,86.9%
13,CCN(CC)CCN1C(=O)c2c(c(C)c3c(oc4cc(OC)ccc43)c2C)C1=O,104%
14,Cn1ncc(CC(=O)O)c1-n1nnc2cc(Cl)ccc2c1=O,97.3%
15,COc1ccc(CNc2ccc3nc(CCC4CCCCC4)[nH]c3c2)cc1,80.2%
16,CC(C)(C)[C@H](OCc1cn([C@H]2C[C@@H](O)[C@@H](CO)O2)c(=O)[nH]c1=O)c1ccc(C#Cc2ccccc2)cc1[N+](=O)[O-],46.5%
17,N#C/C(=C\c1cccc2cnccc12)N1N=NC2C=CC=CC21 (centres undefined),64.2%
18,Cc1c2cnccc2c(C)c2c1c1cc(C(=O)O)ccc1n2C,8.95% (active)
19,COCCn1cc(-c2nc(-c3cc4cccnc4n3C)cs2)c2cc(OC)ccc21,40.6%
20,Cc1ccc(S(=O)(=O)N(CCC(=O)O)c2ccccc2)cc1,104%

row,SMILES,growth
1,C=CN(C(=O)N1CCN(c2cc3c(cc2F)c(=O)c(C(=O)O)cn3C2CC2)CC1)c1nc(-c2ccc(C)cc2)cs1,15.7%
2,CCOC(=O)/C(=C/c1ccc([N+](=O)[O-])cc1)C(=O)c1ccccc1,71.5%
3,CC(C)C(=O)Nc1ncc(C(=O)NCCN(Cc2ccccc2)C(=O)c2ccc(S(=O)(=O)Nc3ccccc3)cc2)s1,103%
4,OC1CSSC1Cn1cnc2c(Nc3ccc(F)c(Cl)c3)ncnc21 (centres undefined),77.5%
5,CCCCCCCCNc1ncnc2c1ncn2Cc1nnc2c3ccccc3c(Cl)nn12,73.1%
6,CN1C(=O)N(C)C2C1NN=c1s/c(=C\c3ccc(F)cc3)c(=O)n12 (centres undefined),24.8%
7,COC(=O)c1cc(-c2cc(OC)c(OC)c(OC)c2)[nH]c1N/N=C/c1c(Cl)cccc1Cl,28.1%
8,COc1ccc(Nc2nc(Nc3cc(C)[nH]n3)c3cc(OC)c(OC)cc3n2)cc1,-61.2% [20 µM] (active)
9,CCN1C(=O)N(CC)C2C1NN=c1s/c(=C\c3ccc(F)cc3)c(=O)n12 (centres undefined),15.5%
10,CC(C)c1nc(N(C)S(C)(=O)=O)nc(-c2ccc(F)cc2)c1/C=C/C(=O)C[C@@H](O)CC(=O)O,89.5%
11,C=C(C)[C@@H]1CC[C@]2(COCCCNCCCN)CC[C@]3(C)[C@H](CC[C@@H]4[C@@]5(C)CC[C@H](OCCCN)C(C)(C)[C@@H]5CC[C@]43C)[C@@H]12,-66.6% (active)
12,C=C(C)[C@@H]1CC[C@]2(COC(=O)c3cccnc3)CC[C@]3(C)[C@H](CC[C@@H]4[C@@]5(C)CCCN(C(=O)c6cccnc6)C(C)(C)[C@@H]5CC[C@]43C)[C@@H]12,29.3%
13,COc1cccc(C2C(C#N)=C(N)Oc3c2ccc2ccccc32)c1 (centres undefined),26.2%
14,C#Cc1cccc(Nc2ncnc3ccc(-c4cnc(Cl)c(NS(C)(=O)=O)c4)cc23)c1,-28.5% (active)
15,CCN1C(=O)N(CC)C2C1NN=c1s/c(=C3\C(=O)N(C)c4ccccc43)c(=O)n12 (centres undefined),35.1%
16,O=C(Nc1ncc(Cc2ccccc2)s1)c1ccc2c(c1)OCCO2,16.6%
17,COc1cc(/C=C/c2cc(/C=C/c3ccc(O)c(OC)c3)n(C(=O)Nc3ccc(C)cc3C)n2)ccc1O,-3.98% (active)
18,CC(C)(C)CC(C)(C)Nc1c(-c2c(O)c3ccccc3oc2=O)nc2sccn12,90.8%
19,COc1ccc(Cn2cc3c(c2)-c2oncc2CC3)cc1,52.1%
